Reference: PMC7862700, “An all-to-all approach to the identification of sequence-specific readers for epigenetic DNA modifications on cytosine”

Legend:
Assay in all cases: DAPPL (digital affinity profiling via proximity ligation, sequencing); 10 mM Tris-HCl pH 7.5, 50 mM NaCl, 1 mM DTT, 4% glycerol, room temperature, 30 min; GST-TFs on glutathione beads, 16-mer random dsDNA library, 0.1% formaldehyde crosslink after washing; high values mean tight binding
Conditions in all cases: protein: recombinant; tags: N-terminal GST; dsDNA, one strand shown
FEV = target: T1, FEV (Homo sapiens, UniProt Q99581 1-238)
T1 sequence: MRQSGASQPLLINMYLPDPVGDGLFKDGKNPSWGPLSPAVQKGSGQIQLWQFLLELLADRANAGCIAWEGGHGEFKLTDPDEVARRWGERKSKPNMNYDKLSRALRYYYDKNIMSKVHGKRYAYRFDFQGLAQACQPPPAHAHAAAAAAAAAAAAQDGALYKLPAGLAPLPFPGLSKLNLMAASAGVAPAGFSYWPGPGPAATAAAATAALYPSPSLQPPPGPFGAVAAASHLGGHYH
In short: (§1)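 Yeast served to express human transcription factors as GST fusions, which were then captured on glutathione beads and labelled with DNA barcodes. Pooled with a tag-only sample, they were incubated with 200 nmole of a 16-mer random double-stranded DNA library for 30 min at room temperature in Tris/NaCl/DTT/glycerol buffer, washed, crosslinked with 0.1% formaldehyde, ligated by proximity, amplified by PCR and sequenced. Dividing each hexamer's read frequency for a factor by its frequency for the tag-only sample gives the binding signal.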

ETV5 = ETV5 (Homo sapiens, UniProt P41161 1-510)
In short: as §1

SPIC = target: T2, SPIC (Homo sapiens, UniProt Q8N5J4 1-248)
T2 sequence: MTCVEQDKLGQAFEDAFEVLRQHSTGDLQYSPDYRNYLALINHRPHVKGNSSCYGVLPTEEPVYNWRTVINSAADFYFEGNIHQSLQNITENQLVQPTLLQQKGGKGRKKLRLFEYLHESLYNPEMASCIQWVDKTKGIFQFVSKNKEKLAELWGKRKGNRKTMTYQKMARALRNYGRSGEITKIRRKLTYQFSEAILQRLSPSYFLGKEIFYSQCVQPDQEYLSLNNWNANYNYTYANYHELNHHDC
In short: as §1

ELF4 = ELF4 (Homo sapiens, UniProt Q99607 1-663)
In short: as §1

ELK4 = target: T3, ELK4 (Homo sapiens, UniProt P28324-2 1-405)
T3 sequence: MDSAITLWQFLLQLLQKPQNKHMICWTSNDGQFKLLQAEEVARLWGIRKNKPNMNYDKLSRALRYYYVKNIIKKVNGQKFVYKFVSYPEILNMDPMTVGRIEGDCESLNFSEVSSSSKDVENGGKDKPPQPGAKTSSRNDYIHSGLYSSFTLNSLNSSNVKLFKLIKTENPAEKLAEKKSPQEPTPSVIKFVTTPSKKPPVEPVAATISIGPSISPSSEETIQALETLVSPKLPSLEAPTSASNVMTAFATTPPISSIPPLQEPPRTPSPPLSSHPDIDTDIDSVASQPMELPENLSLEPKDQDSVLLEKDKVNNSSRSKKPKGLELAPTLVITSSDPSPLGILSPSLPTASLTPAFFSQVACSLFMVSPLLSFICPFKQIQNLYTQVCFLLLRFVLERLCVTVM
In short: as §1

ETV2 = target: T4, ETV2 (Homo sapiens, UniProt O00321 1-342)
T4 sequence: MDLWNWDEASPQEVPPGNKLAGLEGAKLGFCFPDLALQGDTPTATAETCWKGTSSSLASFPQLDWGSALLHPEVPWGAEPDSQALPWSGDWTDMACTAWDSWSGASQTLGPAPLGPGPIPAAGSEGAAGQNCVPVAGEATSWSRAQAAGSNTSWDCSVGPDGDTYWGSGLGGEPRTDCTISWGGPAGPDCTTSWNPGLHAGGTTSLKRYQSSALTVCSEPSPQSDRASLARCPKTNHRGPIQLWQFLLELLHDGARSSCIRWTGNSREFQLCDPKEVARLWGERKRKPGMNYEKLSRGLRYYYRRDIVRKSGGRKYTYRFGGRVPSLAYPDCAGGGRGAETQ
In short: as §1

ELF3 = target: T5, ELF3 (Homo sapiens, UniProt P78545 1-371)
T5 sequence: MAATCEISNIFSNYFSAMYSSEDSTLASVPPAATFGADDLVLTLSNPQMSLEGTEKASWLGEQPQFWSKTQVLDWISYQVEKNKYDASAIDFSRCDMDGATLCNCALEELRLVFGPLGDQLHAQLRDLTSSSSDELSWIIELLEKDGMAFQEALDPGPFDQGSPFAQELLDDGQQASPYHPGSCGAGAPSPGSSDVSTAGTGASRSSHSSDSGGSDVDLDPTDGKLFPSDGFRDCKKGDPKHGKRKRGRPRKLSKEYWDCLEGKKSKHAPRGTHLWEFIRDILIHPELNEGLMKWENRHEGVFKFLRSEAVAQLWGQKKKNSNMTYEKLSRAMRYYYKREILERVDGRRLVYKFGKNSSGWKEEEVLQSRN
In short: as §1

ETV1 = ETV1 (Homo sapiens, UniProt P50549 1-477)
In short: as §1

ERF = target: T6, ERF (Homo sapiens, UniProt P50548 1-548)
T6 sequence: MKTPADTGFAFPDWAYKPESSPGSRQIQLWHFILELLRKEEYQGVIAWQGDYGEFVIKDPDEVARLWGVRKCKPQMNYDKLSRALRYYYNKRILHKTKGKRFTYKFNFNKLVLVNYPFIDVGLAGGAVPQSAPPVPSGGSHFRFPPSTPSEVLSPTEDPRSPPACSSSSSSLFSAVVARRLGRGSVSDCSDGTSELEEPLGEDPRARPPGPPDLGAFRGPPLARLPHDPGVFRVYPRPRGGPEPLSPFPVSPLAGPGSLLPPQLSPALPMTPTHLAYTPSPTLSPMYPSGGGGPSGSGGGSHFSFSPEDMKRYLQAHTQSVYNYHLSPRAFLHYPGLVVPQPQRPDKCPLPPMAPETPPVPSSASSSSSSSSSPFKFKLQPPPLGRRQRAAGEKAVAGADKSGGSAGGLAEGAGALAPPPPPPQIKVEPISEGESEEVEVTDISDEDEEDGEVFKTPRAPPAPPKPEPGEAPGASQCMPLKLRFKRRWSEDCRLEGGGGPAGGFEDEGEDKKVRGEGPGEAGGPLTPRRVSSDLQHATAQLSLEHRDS
In short: as §1

ETV3L = target: T7, ETV3L (Homo sapiens, UniProt Q6ZN32 1-361)
T7 sequence: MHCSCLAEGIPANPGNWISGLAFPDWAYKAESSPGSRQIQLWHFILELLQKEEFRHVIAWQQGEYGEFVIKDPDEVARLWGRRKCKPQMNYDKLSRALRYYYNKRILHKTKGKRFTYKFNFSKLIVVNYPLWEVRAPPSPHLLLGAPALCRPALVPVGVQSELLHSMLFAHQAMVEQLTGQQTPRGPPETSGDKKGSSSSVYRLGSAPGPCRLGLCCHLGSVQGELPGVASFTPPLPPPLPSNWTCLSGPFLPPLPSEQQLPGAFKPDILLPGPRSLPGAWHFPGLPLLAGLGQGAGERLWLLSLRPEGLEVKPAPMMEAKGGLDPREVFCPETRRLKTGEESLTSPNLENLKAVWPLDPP
In short: as §1

ETS2 = target: T8, ETS2 (Homo sapiens, UniProt P15036 1-469)
T8 sequence: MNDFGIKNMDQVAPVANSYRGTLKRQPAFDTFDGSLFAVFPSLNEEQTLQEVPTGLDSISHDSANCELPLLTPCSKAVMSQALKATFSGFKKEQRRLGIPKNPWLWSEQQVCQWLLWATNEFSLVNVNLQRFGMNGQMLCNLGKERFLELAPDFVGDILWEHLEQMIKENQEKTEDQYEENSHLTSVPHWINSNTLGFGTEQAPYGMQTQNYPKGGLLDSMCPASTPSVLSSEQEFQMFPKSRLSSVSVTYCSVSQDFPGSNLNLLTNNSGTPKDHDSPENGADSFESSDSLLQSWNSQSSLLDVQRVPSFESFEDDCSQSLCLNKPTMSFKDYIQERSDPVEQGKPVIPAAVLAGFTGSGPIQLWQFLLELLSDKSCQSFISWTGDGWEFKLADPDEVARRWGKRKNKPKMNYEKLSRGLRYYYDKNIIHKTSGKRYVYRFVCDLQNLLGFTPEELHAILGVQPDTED
In short: as §1

SPDEF = target: T9, SPDEF (Homo sapiens, UniProt O95238 1-335)
T9 sequence: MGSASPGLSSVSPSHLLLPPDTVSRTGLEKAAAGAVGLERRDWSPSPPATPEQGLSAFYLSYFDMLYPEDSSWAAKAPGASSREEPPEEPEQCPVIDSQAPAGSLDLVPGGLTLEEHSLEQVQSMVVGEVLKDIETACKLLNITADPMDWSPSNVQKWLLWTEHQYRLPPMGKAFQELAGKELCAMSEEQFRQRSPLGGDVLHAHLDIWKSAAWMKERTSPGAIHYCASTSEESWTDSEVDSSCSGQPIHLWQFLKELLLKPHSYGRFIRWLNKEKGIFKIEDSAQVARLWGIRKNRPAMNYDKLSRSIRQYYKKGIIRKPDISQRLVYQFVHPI
In short: as §1

ETV7 = target: T10, ETV7 (Homo sapiens, UniProt Q9Y603 1-341)
T10 sequence: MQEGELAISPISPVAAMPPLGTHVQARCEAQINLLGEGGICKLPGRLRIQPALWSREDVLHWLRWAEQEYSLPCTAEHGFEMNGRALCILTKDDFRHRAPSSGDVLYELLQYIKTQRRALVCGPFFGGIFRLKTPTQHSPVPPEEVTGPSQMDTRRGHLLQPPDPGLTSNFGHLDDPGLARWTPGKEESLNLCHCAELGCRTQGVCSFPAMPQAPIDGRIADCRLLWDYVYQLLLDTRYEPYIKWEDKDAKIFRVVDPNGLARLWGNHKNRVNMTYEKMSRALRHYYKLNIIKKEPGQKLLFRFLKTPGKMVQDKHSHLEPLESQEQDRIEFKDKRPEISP
In short: as §1

ELF5 = target: T11, ELF5 (Homo sapiens, UniProt Q9UKW6-2 1-255)
T11 sequence: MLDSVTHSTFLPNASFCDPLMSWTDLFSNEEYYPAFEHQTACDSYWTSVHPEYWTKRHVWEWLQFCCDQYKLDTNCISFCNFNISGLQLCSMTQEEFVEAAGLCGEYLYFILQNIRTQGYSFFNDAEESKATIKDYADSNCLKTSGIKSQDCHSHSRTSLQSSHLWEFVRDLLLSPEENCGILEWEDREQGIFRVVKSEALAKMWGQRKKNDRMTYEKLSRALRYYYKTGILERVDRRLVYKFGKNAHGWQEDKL
In short: as §1

ETV3 = target: T12, ETV3 (Homo sapiens, UniProt P41162-2 1-143)
T12 sequence: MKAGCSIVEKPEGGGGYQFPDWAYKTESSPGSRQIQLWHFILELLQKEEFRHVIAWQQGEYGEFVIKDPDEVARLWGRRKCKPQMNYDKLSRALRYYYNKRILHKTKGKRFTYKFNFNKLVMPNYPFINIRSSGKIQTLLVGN
In short: as §1

ETV6 = ETV6 (Homo sapiens, UniProt P41212 1-452)
In short: as §1

ETV6, sequence (P41212 whole entry): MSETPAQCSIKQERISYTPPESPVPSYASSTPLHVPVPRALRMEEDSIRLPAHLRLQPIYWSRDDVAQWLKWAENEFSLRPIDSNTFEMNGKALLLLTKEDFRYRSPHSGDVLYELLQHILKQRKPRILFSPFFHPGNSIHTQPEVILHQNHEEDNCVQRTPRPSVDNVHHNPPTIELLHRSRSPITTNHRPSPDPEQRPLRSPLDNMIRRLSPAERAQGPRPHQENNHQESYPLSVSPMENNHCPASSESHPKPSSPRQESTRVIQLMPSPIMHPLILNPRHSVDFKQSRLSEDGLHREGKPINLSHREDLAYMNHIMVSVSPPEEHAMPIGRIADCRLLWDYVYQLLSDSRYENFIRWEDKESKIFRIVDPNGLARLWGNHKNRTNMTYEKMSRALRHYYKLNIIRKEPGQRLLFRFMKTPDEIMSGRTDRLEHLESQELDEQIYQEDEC
ELF4, sequence (Q99607 whole entry): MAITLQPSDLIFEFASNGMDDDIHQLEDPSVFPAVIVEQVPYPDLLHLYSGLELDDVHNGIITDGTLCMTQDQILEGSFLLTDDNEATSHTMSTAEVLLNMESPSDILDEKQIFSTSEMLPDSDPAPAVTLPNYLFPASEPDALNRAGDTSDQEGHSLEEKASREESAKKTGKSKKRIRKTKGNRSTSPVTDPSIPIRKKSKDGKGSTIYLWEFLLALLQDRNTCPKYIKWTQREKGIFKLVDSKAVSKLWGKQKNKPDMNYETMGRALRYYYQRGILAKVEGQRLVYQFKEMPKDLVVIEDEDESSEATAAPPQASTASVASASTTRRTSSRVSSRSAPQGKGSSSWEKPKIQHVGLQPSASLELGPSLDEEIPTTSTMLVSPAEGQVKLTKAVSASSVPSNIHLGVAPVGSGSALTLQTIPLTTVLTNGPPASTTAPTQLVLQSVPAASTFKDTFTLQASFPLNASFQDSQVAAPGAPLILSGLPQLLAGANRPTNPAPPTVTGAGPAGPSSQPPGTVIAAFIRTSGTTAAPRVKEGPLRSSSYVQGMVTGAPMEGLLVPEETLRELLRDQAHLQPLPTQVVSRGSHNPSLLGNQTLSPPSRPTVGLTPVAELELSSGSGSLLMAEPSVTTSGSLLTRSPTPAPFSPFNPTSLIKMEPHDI
ETV5, sequence (P41161 whole entry): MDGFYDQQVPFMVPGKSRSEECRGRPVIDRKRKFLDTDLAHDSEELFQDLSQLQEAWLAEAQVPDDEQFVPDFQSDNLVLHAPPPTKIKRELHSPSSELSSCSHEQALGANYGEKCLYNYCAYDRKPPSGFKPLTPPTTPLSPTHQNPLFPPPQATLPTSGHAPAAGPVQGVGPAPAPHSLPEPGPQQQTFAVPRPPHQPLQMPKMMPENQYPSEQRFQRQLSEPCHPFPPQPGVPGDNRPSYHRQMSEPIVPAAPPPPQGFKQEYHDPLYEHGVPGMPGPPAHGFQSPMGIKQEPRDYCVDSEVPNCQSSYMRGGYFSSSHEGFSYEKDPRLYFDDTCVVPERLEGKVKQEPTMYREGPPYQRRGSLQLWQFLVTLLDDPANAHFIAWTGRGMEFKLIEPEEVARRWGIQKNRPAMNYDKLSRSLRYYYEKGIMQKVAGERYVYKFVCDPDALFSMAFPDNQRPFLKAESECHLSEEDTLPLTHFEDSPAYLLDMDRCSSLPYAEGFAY
ETV1, sequence (P50549 whole entry): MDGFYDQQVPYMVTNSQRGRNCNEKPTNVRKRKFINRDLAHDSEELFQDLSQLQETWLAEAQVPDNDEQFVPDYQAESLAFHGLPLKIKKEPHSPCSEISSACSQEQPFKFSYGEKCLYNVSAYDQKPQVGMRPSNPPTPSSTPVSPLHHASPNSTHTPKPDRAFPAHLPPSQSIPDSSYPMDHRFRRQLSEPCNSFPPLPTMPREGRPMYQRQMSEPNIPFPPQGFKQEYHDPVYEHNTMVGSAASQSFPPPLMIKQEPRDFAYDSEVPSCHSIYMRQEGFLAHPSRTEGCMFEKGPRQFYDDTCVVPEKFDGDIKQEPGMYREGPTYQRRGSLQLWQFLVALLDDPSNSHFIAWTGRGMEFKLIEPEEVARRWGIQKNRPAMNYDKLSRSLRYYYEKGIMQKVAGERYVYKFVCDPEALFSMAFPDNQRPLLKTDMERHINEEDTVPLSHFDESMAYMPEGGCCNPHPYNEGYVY

Sequence | binding signal (FEV) | binding signal (ETV5) | binding signal (SPIC) | binding signal (ELF4) | binding signal (ELK4) | binding signal (ETV2) | binding signal (ELF3) | binding signal (ETV1) | binding signal (ERF) | binding signal (ETV3L) | binding signal (ETS2) | binding signal (SPDEF) | binding signal (ETV7) | binding signal (ELF5) | binding signal (ETV3) | binding signal (ETV6)
CACCAT | 1.05 fold enrichment (6-mer frequency, TF over GST control) | 1.11 fold enrichment (6-mer frequency, TF over GST control) | 1.06 fold enrichment (6-mer frequency, TF over GST control) | 1.12 fold enrichment (6-mer frequency, TF over GST control) | 1.21 fold enrichment (6-mer frequency, TF over GST control) | 1.17 fold enrichment (6-mer frequency, TF over GST control) | 1.1 fold enrichment (6-mer frequency, TF over GST control) | 1.08 fold enrichment (6-mer frequency, TF over GST control) | 1.12 fold enrichment (6-mer frequency, TF over GST control) | 1.16 fold enrichment (6-mer frequency, TF over GST control) | 1.08 fold enrichment (6-mer frequency, TF over GST control) | 1.02 fold enrichment (6-mer frequency, TF over GST control) | 1.15 fold enrichment (6-mer frequency, TF over GST control) | 1.1 fold enrichment (6-mer frequency, TF over GST control) | 1.05 fold enrichment (6-mer frequency, TF over GST control) | 1.04 fold enrichment (6-mer frequency, TF over GST control)
CTGTCA | 1.03 fold enrichment (6-mer frequency, TF over GST control) | 1.06 fold enrichment (6-mer frequency, TF over GST control) | 1.27 fold enrichment (6-mer frequency, TF over GST control) | 1.13 fold enrichment (6-mer frequency, TF over GST control) | 1.27 fold enrichment (6-mer frequency, TF over GST control) | 1.19 fold enrichment (6-mer frequency, TF over GST control) | 1.16 fold enrichment (6-mer frequency, TF over GST control) | 1.14 fold enrichment (6-mer frequency, TF over GST control) | 1.17 fold enrichment (6-mer frequency, TF over GST control) | 1.22 fold enrichment (6-mer frequency, TF over GST control) | 1.14 fold enrichment (6-mer frequency, TF over GST control) | 1.06 fold enrichment (6-mer frequency, TF over GST control) | 1.12 fold enrichment (6-mer frequency, TF over GST control) | 1.14 fold enrichment (6-mer frequency, TF over GST control) | 1.09 fold enrichment (6-mer frequency, TF over GST control) | 1.1 fold enrichment (6-mer frequency, TF over GST control)
